Screen size: about 95,000 compounds; about 460 (0.48%) were called active.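 How the source made its calls: active means inhibition above the batch mean plus 3 SD, with images confirmed as a hit by eye (cut at about 37% in these data); inconclusive means inhibition above that limit but hit not confirmed in images; inactive means inhibition not above that limit.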 The full list was thinned out, with actives kept by preference.

Broadly, the inhibition is the relative decrease from the control value, in per cent.

The nature of this test: inhibitors of TNFa-induced VCAM1 expression, primary screen, imaging, HUVEC, TNFa stimulus, immunofluorescence (AID 802).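 Further: 0% = TNF-stimulated DMSO wells and 100% = unstimulated control wells.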 Particulars: HUVEC TNFa-induced VCAM-1 immunofluorescence, high-content imaging; at 2 µM; hits give high values.
Regarding `O=C(Cn1cnc2ccccc2c1=O)NCC1COc2ccccc2O1` (centres undefined), the inhibition is 0.5% (inactive).

With `O=C(O)c1ccccc1-c1ccccc1C(=O)Nc1cccc2ccccc12`, the inhibition is 7.4% (inactive).

Turning to `O=C(O)CSc1nccn1-c1cccc(Cl)c1`, the inhibition is -15% (inactive).

For the compound `O=C(Cc1ccc(-n2c(=O)[nH]c3ccccc3c2=O)cc1)N1CCN(c2cccc(Cl)c2)CC1`, the inhibition is 1.3% (inactive).

Take `COc1ccc(CN(C(=O)CSc2nnc(-c3ccc(OC)c(OC)c3)o2)c2ccc(F)cc2)cc1`: the inhibition was 17.6% (inactive).

In the case of `COc1ccccc1/C=C/C1=NC(=C\N(C)C)/C(=O)O1`, the inhibition was 5.1% (inactive).

As for `Cc1nnc(SCc2nc3ccccc3nc2C)s1`, the inhibition was -5.5% (inactive).

As for `Cc1ccc(C(=O)c2c(NC(=O)c3ccncc3)sc3c2CCCC3)cc1`, the inhibition is 3% (inactive).

As for `CS(=O)(=O)c1sc2nc(-c3ccccc3)cc(-c3ccccc3)c2c1N`, the inhibition is -20.3% (inactive).

In the case of `O=C(Nc1ccccc1)c1nnsc1S(=O)(=O)c1ccc(Cl)cc1`, the inhibition was 59.3% (active).

On to `O=C(CSc1ncnc2c1cnn2CCc1ccccc1)Nc1ccc(F)cc1`, for which the inhibition is 1.7% (inactive).

Regarding `CC(CNC(=O)c1ccc(Br)o1)NC(=O)c1ccc(Br)o1` (centres undefined), the inhibition was -12.4% (inactive).

Regarding `CC1CCN(S(=O)(=O)c2ccc(S(=O)(=O)NCc3ccco3)cc2)CC1`, the inhibition was -20.1% (inactive).

In the case of `Cc1ccc(-c2csc(NC(=O)Cc3cccs3)n2)cc1C`, the inhibition was 1.5% (inactive).

Take `Cc1cc(C)n(-c2cc(Oc3ccccc3)ncn2)n1`: the inhibition was 13.4% (inactive).

Regarding `Cc1cccc(S(=O)(=O)CC(=O)Nc2nc(-c3ccccc3)cs2)c1`, the inhibition is -5.3% (inactive).

Consider `CC(C)CNC(=S)NNC(=O)c1nn(C)cc1Cl`, for which the inhibition was 5.2% (inactive).

On to `CCOC(=O)N1CCN(C(=O)COc2ccc(Cl)cc2C)CC1`, for which the inhibition is 92.1% (active).

`CSc1nc(N(C)NC(=O)c2cccc(C)c2)c2ccccc2n1`: the inhibition is 83.3% (active).

With `COc1ccc(NC(=O)/C(Cl)=C(/Cl)S(=O)Cc2ccc(C)cc2)cn1` (centres undefined), the inhibition was 90.4% (active).

For `Oc1ccccc1/C=N/n1c(-c2cccs2)n[nH]c1=S`, the inhibition is -7.1% (inactive).

Consider `COc1cccc(-c2nnc(SCCOc3ccc4c(C)cc(=O)oc4c3)o2)c1`, for which the inhibition is 0.7% (inactive).

With `Cc1cc(Oc2ccccc2)nc(N2CCOCC2)n1`, the inhibition is 0.8% (inactive).

With `O=C(Nc1ncc2c(n1)CC(c1ccco1)CC2=O)c1ccc(Cl)cc1` (centres undefined), the inhibition was 91.4% (active).

As to `CSc1nc2nc3c(c(=O)n2[nH]1)CCC3`, the inhibition is 7.1% (inactive).

With `S=C(NCc1cccs1)Nc1ccc(Cl)cc1`, the inhibition is -27.9% (inactive).

With `O=C(O)c1cccnc1NC1CCCC1`, the inhibition is -5.2% (inactive).

For the compound `O=C(CN1C(=O)C2C3C=CC(C3)C2C1=O)Nc1nc(-c2ccccn2)cs1` (centres undefined), the inhibition was 11% (inactive).

As to `O=C(NC1(C(F)(F)F)NC(=O)N(Cc2cccnc2)C1=O)c1ccccc1Cl` (centres undefined), the inhibition was 8.4% (inactive).

For the compound `COc1ccc(-c2c(C(C)=O)c(C)nc3sc4c(=O)n(-c5ccc(C)cc5)nnc4c23)cc1`, the inhibition is 12% (inactive).

With `COc1ccc(Nc2cc(=O)oc3ccccc23)cc1`, the inhibition was 88.9% (active).

Take `O=S(=O)(c1cccc(S(=O)(=O)N2CCC(n3nnc4ccccc43)CC2)c1)N1CCCCC1`: the inhibition is -12.3% (inactive).

For the compound `COc1ccccc1CNC(=O)c1ccc(SC)cc1OC`, the inhibition is 18.6% (inactive).

In the case of `C=CCNC(=S)NNc1ncnc2sc3c(c12)CC(C)(C)OC3`, the inhibition is 27.9% (inactive).

As to `Cc1nnc(NC(=O)CSc2nc(C3CCCCC3)nc3ccccc23)s1`, the inhibition was -0.5% (inactive).

Take `Cc1cccc(-n2cnc(C(=O)Nc3cccnc3)c2)n1`: the inhibition is -5.1% (inactive).

For the compound `COc1ccc(C(C(=O)NCc2ccccc2)N(Cc2cccs2)C(=O)c2cnccn2)cc1` (centres undefined), the inhibition is 2.9% (inactive).

For the compound `O=c1[nH]c(CSc2ncc(-c3ccc(F)cc3)n2Cc2ccco2)nc2ccccc12`, the inhibition is -0.9% (inactive).

Take `COCCNC(=O)c1onc(CSc2cccc(C)c2)c1C(=O)O`: the inhibition is 13.5% (inactive).

For `O=C(Nc1ccn(Cc2ccccc2F)n1)c1ccc(COc2ccc(Cl)cc2Cl)o1`, the inhibition is 4.3% (inactive).

Turning to `Cc1ccc(-n2ncc3c(Nc4cccc(C(=O)O)c4)ncnc32)cc1`, the inhibition is -17% (inactive).

Regarding `S=C(NCCC1=CCCCC1)Nc1ccccc1`, the inhibition is 2.2% (inactive).

On to `CC(C)C(=O)N1CCN(c2nc(-c3ccccc3)c3c(c2C#N)CC(C)(C)OC3)CC1`, for which the inhibition was 36.7% (active).

For `CC(C)c1ccc(/C=C/C(=O)NNC(=O)c2cccnc2)cc1`, the inhibition is -5.5% (inactive).

For `Cn1c2c(c(=O)n(C)c1=O)[C@@H]1c3c(ccc4ccccc34)OC[C@@H]1CO2`, the inhibition was -9% (inactive).

For `COc1cc(C(=O)N2CCN(C/C=C/c3ccccc3)CC2)cc(OC)c1C`, the inhibition was -10.4% (inactive).

With `Cc1ccc(-c2nc3ccccc3[nH]2)cc1N`, the inhibition was 4.2% (inactive).

As for `O=C(Nc1cc(-c2nn(CC(=O)N3CCCCC3)c(=O)c3ccccc23)ccc1N1CCOCC1)c1ccc(Cl)cc1`, the inhibition is 12.6% (inactive).

Regarding `COc1ccccc1NC(=O)C1CCCN(c2cc(C)nc3ncnn23)C1` (centres undefined), the inhibition is 3.1% (inactive).

Take `CCCSC(=S)NC1CCS(=O)(=O)C1` (centres undefined): the inhibition is 4.3% (inactive).

With `CCC1(CC)NC(=O)N(CC(=O)OCC(=O)Nc2ccc(C(F)(F)F)cc2)C1=O`, the inhibition is 9.5% (inactive).

As to `O=C(Nc1ccccc1)c1ccc2c(c1)OCO2`, the inhibition is -10.7% (inactive).

Consider `O=C(N/N=C\c1ccc(-c2ccc(Cl)c(Cl)c2)o1)C(=O)N1CCCC1`, for which the inhibition is -4.3% (inactive).

With `Cn1c(NN)nc2sc3c(c2c1=O)CCC3`, the inhibition was 27.5% (inactive).

As to `Cc1cc(C(=O)CSc2nc(N)cc(=O)[nH]2)c(C)n1CCc1ccc(Cl)cc1`, the inhibition was 16.5% (inactive).

As to `O=C(Nc1ncc2c(n1)-c1ccccc1OC2)c1ccc(Cl)cc1`, the inhibition was 6.1% (inactive).

With `CCOc1cccc(C(=O)Nc2nnc(-c3cccs3)s2)c1`, the inhibition was -0.3% (inactive).

Turning to `CC(=O)Nc1ccc(N2C(=O)CCC2=O)cc1C`, the inhibition is 8.8% (inactive).

As for `CC(O)CN(Cc1ccc(Cl)cc1)CC(C)O` (centres undefined), the inhibition is -2.6% (inactive).

Turning to `CCCCNC(=O)CSc1nc2n[nH]c(C)c2c(=N)n1-c1cccc(Cl)c1C`, the inhibition was 10.7% (inactive).

For `Cc1cc(/C=N/NC(=O)CC2(C)OCCO2)c(C)n1-c1ccc(Cl)c(Cl)c1`, the inhibition was -7.1% (inactive).

Consider `CCOC(=O)N1CCN(C(c2cccnc2)c2ccc3cccnc3c2O)CC1` (centres undefined), for which the inhibition is 9.9% (inactive).

On to `CCOC(=O)c1c(NC(=S)Nc2ccccc2)sc2c1CCN(C)C2`, for which the inhibition is 12.8% (inactive).

As for `COc1ccc(C(F)(F)F)cc1N/C=C\c1nnnn1-c1ccc(C)cc1`, the inhibition is 16.2% (inactive).

The values above are taken from PubChem BioAssay AID802 (Columbia University Molecular Screening Center, 2007).
